AmpC inh detg = qHTS Inhibitors of AmpC Beta-Lactamase (assay with detergent); Potency, µM (series often up to 114 µM), for the others: at the highest dose activity change, negative = inhibition, actives largely listed as inhibitors; 0.041% of 370,000 active; AmpC hydrolysis of nitrocefin, absorbance 480 nm, 0.01% Triton;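 also: 0% = no-compound wells and -100% = no-enzyme wells; nearly all actives have a fitted effect of over 25% in size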
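AmpC (5.3 nM in the dispensed reagent) in 20 mM phosphate pH 7.0 with 0.01% (detergent screen) or 0.0001% Triton X-100 was preincubated with compounds for 15 min at room temperature. Nitrocefin was then added from an 800 uM solution, and hydrolysis was followed at 480 nm.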
Giardia FBPA inh-1 = qHTS Assay for Inhibitors of Fructose-1,6-bisphosphate Aldolase from Giardia Lamblia; A8B2U2; purified Giardia FBPA; Potency, µM (doses to about 59.6 µM), inactives show top-dose activity, negative = inhibition, usual class: inhibitors; 0.71% of 290,000 active; also: nearly all actives have a fitted effect of over 55% in size
Target sequence (A8B2U2 whole entry, looked up): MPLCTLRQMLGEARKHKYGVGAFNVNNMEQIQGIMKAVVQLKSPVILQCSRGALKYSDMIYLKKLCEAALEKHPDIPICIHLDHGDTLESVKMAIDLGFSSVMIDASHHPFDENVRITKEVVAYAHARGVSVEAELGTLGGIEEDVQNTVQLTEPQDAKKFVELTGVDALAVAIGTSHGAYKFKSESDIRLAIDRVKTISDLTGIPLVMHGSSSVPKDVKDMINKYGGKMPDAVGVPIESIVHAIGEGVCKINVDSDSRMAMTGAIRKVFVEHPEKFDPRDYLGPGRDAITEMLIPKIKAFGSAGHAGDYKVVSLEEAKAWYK
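Giardia FBPA (40 nM reagent) was preincubated 10 min at RT with compound (up to 57.5 uM final), then substrate plus GAPDH/TPI/NAD/arsenate coupling system with diaphorase/resazurin was added; resorufin fluorescence (525/598 nm) was read after 20 min.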
LmPK inhibitor = qHTS Assay for Inhibitors of Leishmania Mexicana Pyruvate Kinase (LmPK) | Q27686 | purified LmPK, Kinase-Glo ATP luminescence, 1 h | Potency, µM (doses to about 57.5 µM), for inactives: top-dose activity change, negative = inhibition, hits mostly inhibitors | 0.37% of 290,000 active | AID 1721, 2009
Target sequence (Q27686 whole entry, looked up): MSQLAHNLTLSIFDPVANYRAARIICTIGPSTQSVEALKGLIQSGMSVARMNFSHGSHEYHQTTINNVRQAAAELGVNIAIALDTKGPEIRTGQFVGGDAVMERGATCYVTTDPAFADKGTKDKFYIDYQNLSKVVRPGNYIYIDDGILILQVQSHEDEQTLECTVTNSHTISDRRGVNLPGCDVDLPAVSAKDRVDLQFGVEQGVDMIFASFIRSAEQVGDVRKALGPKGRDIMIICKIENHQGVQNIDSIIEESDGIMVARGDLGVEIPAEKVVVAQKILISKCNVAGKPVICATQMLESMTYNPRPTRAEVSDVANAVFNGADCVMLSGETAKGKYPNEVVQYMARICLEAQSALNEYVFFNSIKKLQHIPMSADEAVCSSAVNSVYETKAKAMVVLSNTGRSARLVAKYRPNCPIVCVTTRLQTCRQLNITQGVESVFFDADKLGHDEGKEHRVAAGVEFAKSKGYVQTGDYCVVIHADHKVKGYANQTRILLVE
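Kinase-Glo luminescence read after 1 h RT reaction of 0.1 nM LmPK with 0.5 mM PEP and 0.1 mM ADP. Activity scaled between uninhibited and enzyme-free controls.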
AmpC inh no detg = qHTS Inhibitors of AmpC Beta-Lactamase (assay without detergent); P00811; AmpC nitrocefin hydrolysis, absorbance 480 nm, 0.0001% Triton; Potency, µM (doses to about 57.1 µM), for the others: at the highest dose activity change, negative = inhibition, most hits filed as inhibitors; 0.52% of 330,000 active;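 also: plate controls were no compound for no effect and no enzyme for full effect; nearly all actives have a fitted effect of over 20% in size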
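20 mM phosphate pH 7.0 + 0.01% (detergent screen) or 0.0001% Triton X-100; 5.3 nM AmpC reagent; cpd preinc 15 min RT; nitrocefin (800 uM stock) to start; A480 q20 s × 4 min; Activity was normalised to no-enzyme and no-compound control wells.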
RE007 growth inh = qHTS Assay for Inhibitors of the HIV-1 protein Vpr; S. pombe RE007 Vpr strain, BacTiter-Glo ATP luminescence, 24 h; Potency, µM (highest dose often 92.2 µM), inactives show at the top dose activity change, negative = less growth, hits mostly inhibitors; 0.21% of 360,000 active; AID 651644, 2012; active = well fitted falling curve with a large enough effect; inconclusive = small, poorly fitted or top-dose-only effect; inactive = no such curve, though single readings can be large or run the other way; also: nearly all actives have a fitted effect of over 50% in size
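Fission yeast strain RE007, carrying one chromosomally integrated HIV-1 vpr copy, was seeded at OD 0.01 in PMG+AL medium with 23 nL pinned compound. After 24 h at 30 °C and 99% humidity, viability was read by BacTiter-Glo luminescence.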
Tb PYK inh = qHTS of Trypanosoma Brucei Inhibitors; pyruvate kinase (Trypanosoma brucei), Q57TT1; TbPYK enzyme, Kinase-Glo Plus ATP luminescence, 45 min; Potency, µM (titrated, usually from 76.8 µM), inactives show top-dose activity, negative = inhibition, hits mostly inhibitors; 0.12% of 410,000 active; also: nearly all actives have a fitted effect of over 50% in size
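Luminescent Kinase-Glo Plus end-point after 45 min room-temperature reaction of T. brucei pyruvate kinase started with 130 uM ADP (final). Buffer TEA 50 mM pH 7.2 with KCl, MgCl2, BSA, Tween-20; titration-based qHTS with fitted concentration-effect curves.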
Giardia growth = qHTS Assay for Inhibitors of Fructose-1,6-bisphosphate Aldolase from Giardia Lamblia: Giardia lamblia growth inhibition; 5% of 1,500 active; shares compounds with Giardia FBPA inh-1; Potency, µM (doses to about 57.5 µM), without a hit: at the top dose activity change, negative = inhibition, actives largely listed as inhibitors; AID 2785, 2010; Giardia lamblia trophozoite growth inhibition;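 also: trophozoites exposed to compound for 48 h at 37 °C; nearly all actives have a fitted effect of over 70% in size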
Mammalian tox = qHTS Assay for Inhibitors of Fructose-1,6-bisphosphate Aldolase from Giardia Lamblia: Mammalian cellular toxicity | shares compounds with Giardia FBPA inh-1 | mammalian cell viability counter-screen, qHTS | Potency, µM (doses to about 57.5 µM), for inactives: at the top dose viability change, negative = toxicity, usual class: inhibitors | 4% of 1,500 active | AID 2786, 2010;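 also: Chinese hamster ovary cells used as mammalian cytotoxicity surrogate; viability measured as cellular ATP by luminescence; compound exposure lasted 48 h before reading; nearly all actives have a fitted effect of over 60% in size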
Giardia FBPA inh-2 = qHTS Assay for Inhibitors of Fructose-1,6-bisphosphate Aldolase from Giardia Lamblia: Primary screen confirmation; shares compounds with Giardia FBPA inh-1; purified Giardia aldolase enzyme activity, qHTS; Potency, µM (titrated, usually from 57.5 µM), for inactives: top-dose activity change, negative = inhibition, most hits filed as inhibitors; 5% of 1,500 active; also: nearly all actives have a fitted effect of over 45% in size
Rabbit aldolase = qHTS Assay for Inhibitors of Fructose-1,6-bisphosphate Aldolase from Giardia Lamblia: Rabbit FBPA Selectivity | shares compounds with Giardia FBPA inh-1 | Rabbit muscle FBPA enzyme inhibition, selectivity counter-screen | Potency, µM (series often up to 57.5 µM), without a hit: top-dose activity, negative = inhibition, hits mostly inhibitors | 4% of 1,500 active | AID 2794, 2010; also: nearly all actives have a fitted effect of over 60% in size
GAPDH counter = qHTS Assay for Inhibitors of Fructose-1,6-bisphosphate Aldolase from Giardia Lamblia: Coupling assay counterscreen confirmation | 6% of 1,500 active | GAPDH coupling enzyme counterscreen, biochemical, qHTS | shares compounds with Giardia FBPA inh-1 | Potency, µM (doses to about 57.5 µM), for inactives: top-dose activity change, negative = inhibition, hits mostly inhibitors; also: nearly all actives have a fitted effect of over 55% in size
* = called active by the depositor; ? = inconclusive; . = no result given; ! = repeats disagree; [ ] = dose if it differs, or a comment. Sampled rows, rich in hits. Any-hit rate of the full collection: about 1.4%. Unless noted, calls follow the shape of the dose curve; as a rule, active = well fitted curve in the direction sought with a large enough effect; inconclusive = small, poorly fitted or top-dose-only effect, or another doubt; inactive = no such curve, though single readings can be large; an effect the other way counts as inactive or inconclusive. Unless noted, % is scaled to controls: 0 for no effect and ±100 for the full control effect; potency is read from the fitted curve at half-maximal effect.

SMILES | AmpC inh detg | Giardia FBPA inh-1 | LmPK inhibitor | AmpC inh no detg | RE007 growth inh | Tb PYK inh | Giardia growth | Mammalian tox | Giardia FBPA inh-2 | Rabbit aldolase | GAPDH counter
Cc1cnn(C(=S)NCc2ccco2)c1 | -2% | 16µM* | 0% | -3% | -12% | -2% | -3%[10.4 µM] | 3% | -6% | 4% | 11%
CCOc1ccc(N2C(=O)CC(Sc3nc(C)cc(C)n3)C2=O)cc1 (stereo not drawn) | ? | 3% | -2% | 2% | -20% | 4% | . | . | . | . | .
CCCCS(=O)(=O)CC(O)CSc1nc(-c2ccc(C)cc2)cc(-c2ccccc2)c1C#N (stereo not drawn) | 13% | . | . | . | . | -8% | . | . | . | . | .
CC(=O)N1CCCc2cc(S(=O)(=O)NCc3ccc(OC(C)C)cc3)ccc21 | 3% | . | . | . | . | -7% | . | . | . | . | .
O=C(NC1CCCCCC1)c1ccc[nH]c1=S | -12% | 16µM* | 0% | -16% | ? | 7% | ? | 4% | 9% | 2% | 18%
c1ccc(C2=NNC(c3ccccn3)=NN2)nc1 | -7% | 7.9µM* | -22% | -11% | -10% | -19% | ? | 0% | -26% | -23% | ?
COc1cccc(C(=O)N2CCN(Cc3ccc4c(c3)OCO4)CC2)c1OC | -9% | -18% | -6% | 20% | 1% | -15% | . | . | . | . | .
CCN(Cc1nc2ccccc2c(=O)[nH]1)Cc1nc2cc(OC)c(OC)cc2c(=O)[nH]1 | ? | 5.6µM* | 7% | 23% | 5% | 11% | -6%[38.3 µM] | -15% | ? | -21% | -23%
O=C(Cc1ccccc1)N1CCN(CCCc2ccccc2)CC1 | -15% | 25µM* | -9% | 70% | -9% | 6% | 50% | 1% | -2% | 8% | 7%
CCN(CC)CC(=O)Nc1cc(N(C)C)nc2ccccc12 | 3% | 5.6µM* | -24% | -15% | -7% | 21% | ? | -1% | 5% | 5% | 15%
Cc1ccccc1C(=O)NC(=S)Nc1ncccn1 | 3% | 4.5µM* | 5% | -1% | 18% | -1% | -15%[38.3 µM] | -24% | -19% | -14% | -11%
COCCNC(=O)c1ccc2c3n(nc2c1)-c1ccccc1CO3 | 4% | 5% | ? | 0% | -28% | -31% | . | . | . | . | .
COc1cc(C(=O)OCc2cc(=O)n3ccsc3n2)cc(OC)c1OC | 6% | . | . | . | . | 6% | . | . | . | . | .
CCN(CC)C(=O)c1c(C)[nH]c(=S)c(C#N)c1-c1ccco1 | 6% | 10µM* | 52% | 38% | 19% | 5.6µM* | 1% | 1% | 5% | -3% | 8%
Cc1cc(SCNC(=O)c2ccccc2)ncn1 | 6% | 14µM* | 11% | -23% | 5% | -14% | ? | -12% | 2% | 12% | 11%
O=[N+]([O-])c1ccccc1-c1ccc(/C=N/n2cnnc2)o1 | -10% | -13% | -6% | 72% | 16% | 0% | . | . | . | . | .
CCCNC(=O)CCCCn1c(=S)[nH]c2c([nH]c3ccc(OC)cc32)c1=O | -14% | 8% | -2% | -3% | 1% | -14% | . | . | . | . | .
c1ccc([C@H]2CNCc3ccccc32)cc1 | . | 4% | . | . | . | . | . | . | . | . | .
Cc1ncoc1C(=O)Nc1ncc([N+](=O)[O-])s1 | -10% | 18µM* | ? | -46% | ? | ? | ? | -18% | 1% | 2% | 11%
CCOC(=O)N1CCN(CCCc2ccccc2)CC1 | ? | ? | 2% | -4% | 6% | -6% | . | . | . | . | .
C=CCC(CC=C)(CNC(=O)C(=O)Nc1cccc(C(F)(F)F)c1)c1ccccc1 | -4% | . | . | . | . | 4% | . | . | . | . | .
S=C1NCCOCCNC(=S)NCCOCCOCCOCCN1 | -12% | 4.5µM* | 0% | -5% | -11% | -14% | -21%[38.3 µM] | -1% | 7% | 5% | 1%
OCC1OC(n2cnc3c(=S)nc[nH]c32)C(O)C1O (stereo not drawn) | . | 4.5µM* | . | . | . | ? | ? | 6.3µM* | 2% | 2% | -6%
COc1cc(Cl)c(C)cc1NC(=O)c1cnc(N2CCOCC2)c2ccccc12 | -7% | . | . | . | . | 2% | . | . | . | . | .
CC1CCCN(S(=O)(=O)c2ccc(C(=O)Nc3nnc(-c4ccccn4)o3)cc2)C1 (stereo not drawn) | 1% | 18µM* | 7% | ? | 5% | 4% | -17% | 16% | 24% | 19% | 8%
O=C(N/N=C/c1ccccn1)c1cc(-c2ccccc2Cl)n[nH]1 | 4% | 16µM* | -1% | -45% | 27% | 1% | -19% | -8% | -8% | -14% | -18%
Fc1ccccc1CN1CCN(c2ncccn2)CC1 | ? | 25µM* | -1% | -2% | -1% | -6% | 25% | 13% | 5% | 0% | -18%
